Counter-ions that a name gives are not always drawn. ± gives the standard deviation of the averaged measurements. The full ranking holds about 2,000 compounds; the median of “relative cell viability vs DMSO, compound alone” is about 1.1, and the lowest 2% start at about 0.29. This excerpt belongs to a sample that is enriched for the lowest values.
What follows are compounds tested on TE10 (assay: relative cell viability vs DMSO, compound alone (fraction); TE10 is an esophageal squamous carcinoma line; higher = less cytotoxic). Conditions: 2 µM; 48 h.
Description: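 TE10 ESCC cells (1,000/well, 384-well plates) were treated with Selleck bioactive library compounds at 2 uM alone for 48 h. Viability was read by CellTiter-Glo and expressed relative to DMSO wells. Two technical replicates (A, B).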

Row | SMILES | relative cell viability
1 | CCCCCCCCCCCCCCCC(=O)OCC(O)C1OC(=O)C(O)=C1O [L-Ascorbyl 6-palmitate] | 1.14 ± 0.031
2 | OCc1c[nH]c2ccccc12 [Indole-3-carbinol] | 1.14 ± 0.048
3 | O=C(O)CCCc1c[nH]c2ccccc12 [3-Indolebutyric acid (IBA)] | 1.1 ± 0.024
4 | O=C(/C=C/c1ccc(CN(CCO)CCc2c[nH]c3ccccc23)cc1)NO [LAQ824 (Dacinostat)] | 0.0682 ± 0.006
5 | CCc1c(O)cc(O)c(C(=O)c2ccc(OCCN3CCOCC3)c(OC)c2)c1CC(=O)N(CCOC)CCOC | 0.546 ± 0.009
6 | CC(C)/N=c1\cc2n(-c3ccc(Cl)cc3)c3ccccc3nc-2cc1Nc1ccc(Cl)cc1 [Clofazimine] | 0.929 ± 0.062
7 | CC(C)CC(N)=O [Isovaleramide] | 1.1 ± 0.057
8 | COc1cc(C(=O)NS(=O)(=O)c2ccccc2C)ccc1Cc1cn(C)c2ccc(NC(=O)OC3CCCC3)cc12 [Zafirlukast] | 1.03 ± 0.033
9 | CN1CCc2c(c3ccccc3n2Cc2ccc(C(=O)NO)cc2)C1 [Tubastatin A] | 1.14 ± 0.023
10 | CN1CCc2c(c3ccccc3n2Cc2ccc(C(=O)NO)cc2)C1 [Tubastatin A HCl] | 0.9558 ± 0.0063
11 | Cn1cc(CNCC2CCN(c3ncc(C(=O)NO)cn3)CC2)c2ccccc21 | 0.078 ± 0.0008
12 | CCOc1ccc2nc3cc(N)ccc3c(N)c2c1 [Ethacridine lactate monohydrate] | 1.033 ± 0.0023
13 | CCN(CC)CCCCNc1ncc2cc(-c3cc(OC)cc(OC)c3)c(NC(=O)NC(C)(C)C)nc2n1 | 1.23 ± 0.029
14 | NC1CC1c1ccc(-c2cccc(O)c2)cc1 (centres undefined) | 1.09 ± 0.03
15 | N[C@@H]1CCCN(c2c(/C=C3\SC(=O)NC3=O)cccc2-c2ccccc2)C1 | 1.03 ± 0.047
16 | CN(C)c1cccc(-c2c3c(=O)n(-c4ccccc4Cl)[nH]c3cc(=O)n2C)c1 | 0.959 ± 0.036
17 | Nc1ccccc1NC(=O)c1cnccn1 | 1.11 ± 0.037
18 | CC(C)C[C@H](NC(=O)[C@@H](NC(=O)c1cccc(-c2ccccc2)n1)[C@@H](C)O)B(O)O | 0.0932 ± 0.003
19 | CC(C)C[C@H](NC(=O)CNC(=O)c1cc(Cl)ccc1Cl)B(O)O | 0.341 ± 0.023
20 | CNC(=O)[C@H](Cc1ccccc1)NC(=O)[C@H](CC(C)C)[C@H](CSc1cccs1)C(=O)NO [Batimastat (BB-94)] | 0.884 ± 0.076
21 | CC(C)C[C@H](NC(=O)[C@H](Cc1ccccc1)NC(=O)c1cnccn1)B(O)O [Bortezomib (PS-341)] | 0.09 ± 0.011
22 | Cc1cc2c(cc1CC(=O)c1sccc1S(=O)(=O)Nc1onc(C)c1Cl)OCO2 [Sitaxentan sodium] | 1.06 ± 0.022
23 | CC(C)(O)CC(=O)NCCn1ccc2ncnc(Nc3ccc(Oc4cccc(C(F)(F)F)c4)c(Cl)c3)c21 | 1.17 ± 0.07
24 | Oc1ccc(Nc2nc(-c3ccc(Cl)cc3)cs2)cc1 | 1.11 ± 0.019
25 | COc1cc(C=O)ccc1O [Vanillin] | 1.11 ± 0.027
26 | Cc1cc(Nc2cc(N3CCN(C)CC3)nc(/C=C/c3ccccc3)n2)n[nH]1 | 0.856 ± 0.03
27 | Cc1cc(Nc2cc(N3CCN(C)CC3)nc(/C=C/c3ccccc3)n2)n[nH]1 [ENMD-2076 L-(+)-Tartaric acid] | 0.808 ± 0.069

Row | SMILES | relative cell viability
28 | Cc1cc(C)nc(NS(=O)(=O)c2ccc(N)cc2)n1 [Sulfamethazine] | 1.1 ± 0.044
29 | COCCCC/C(=N\OCCN)c1ccc(C(F)(F)F)cc1 [Fluvoxamine maleate] | 1.21 ± 0.041
30 | COC(=O)[C@]12CCC(C)(C)C[C@H]1[C@H]1C(=O)C=C3[C@@]4(C)C=C(C#N)C(=O)C(C)(C)[C@@H]4CC[C@@]3(C)[C@]1(C)CC2 [Bardoxolone Methyl] | 0.272 ± 0.0085
31 | CC1(C)CC[C@]2(NC(=O)C(C)(F)F)CC[C@]3(C)[C@H](C(=O)C=C4[C@@]5(C)C=C(C#N)C(=O)C(C)(C)[C@@H]5CC[C@]43C)[C@@H]2C1 [Omaveloxolone (RTA-408)] | 0.59 ± 0.032
32 | N#Cc1ccc(-c2csc(NN=C3CCCC3)n2)cc1 [Remodelin] | 1.121 ± 0.0093
33 | COc1cc2ncnc(Nc3ccc(Cl)cc3F)c2cc1OC | 0.999 ± 0.16
34 | COc1cc(C(=O)NC2CCCNC2)cc(OC)c1OC (centres undefined) [Troxipide] | 1.13 ± 0.016
35 | NC(=O)Nc1cc(-c2cccc(F)c2)sc1C(=O)N[C@H]1CCCNC1 | 0.259 ± 0.021
36 | NC(=O)Nc1sc(-c2ccc(F)cc2)cc1C(N)=O | 0.98 ± 0.072
37 | C[N+](C)(C)C[C@H](O)CC(=O)[O-] [L-carnitine] | 1.04 ± 0.016
38 | NC(=O)N1CCC(CC(=O)N2CCC([C@H]3c4ncc(Br)cc4CCc4cc(Cl)cc(Br)c43)CC2)CC1 [Lonafarnib] | 1.06 ± 0.049
39 | CNC[C@H](O)[C@@H](O)[C@H](O)[C@H](O)CO [Meglumine] | 1.008 ± 0.0073
40 | COc1cc(-c2cc(-c3ccc(N4CCNCC4)cc3)cnc2C)cc(OC)c1OC | 1.16 ± 0.019
41 | Nc1ccc(-c2ccc3ncc4ccc(=O)n(-c5cccc(C(F)(F)F)c5)c4c3c2)cn1 [Torin 2] | 0.378 ± 0.014
42 | COc1ccc(-c2ccc3ncc4c(c3c2)n(-c2ccc(N3CCNCC3)c(C(F)(F)F)c2)c(=O)n4C)cn1 | 0.0662 ± 0.0018
43 | COc1cc(-c2cc(-c3cccc(O)c3)cnc2N)cc(OC)c1OC | 1.21 ± 0.0055
44 | COc1ccc(COc2cc3oc(=O)c4cc(C(C)O)ccc4c3cc2OC)cc1 (centres undefined) [Palomid 529 (P529)] | 1.14 ± 0.025
45 | COCCOC(=O)C1=C(C)NC(C)=C(C(=O)OC/C=C/c2ccccc2)C1c1cccc([N+](=O)[O-])c1 (centres undefined) [Cilnidipine] | 1.15 ± 0.055
46 | NCCCC[C@@H]1NC(=O)[C@@H](Cc2ccccc2)NC(=O)[C@H](CC(=O)O)NC(=O)CNC(=O)[C@H](CCCN=C(N)N)NC1=O [Cyclo (-RGDfK)] | 1.1 ± 0.024
47 | CCCCN(Cc1ccc(C(=O)NO)cc1)C(=O)Nc1ccccc1 [Nexturastat A] | 0.716 ± 0.074
48 | CC(=O)Nc1ccc(C(=O)Nc2ccccc2N)cc1 [CI994 (Tacedinaline)] | 1 ± 0.017
49 | CC(C)[C@H](C(=O)Nc1ccc(C(=O)NO)cc1)c1ccccc1 | 0.221 ± 0.015
50 | O=C(NC[C@H]1CN(c2ccc(N3CCOCC3=O)cc2)C(=O)O1)c1ccc(Cl)s1 [Rivaroxaban] | 1.04 ± 0.076
51 | C[C@]12CCC3=C4CCC(=O)C=C4CC[C@H]3[C@@H]1CC[C@@]2(O)CC#N [Dienogest] | 1.19 ± 0.024
52 | CC(C)Oc1ccc(-c2cnc3c(-c4ccnc5ccccc45)cnn3c2)cc1 | 1.19 ± 0.027
53 | c1cc(-c2cnn3cc(-c4ccc(N5CCNCC5)cc4)cnc23)c2cccnc2c1 | 0.0982 ± 0.0034
54 | COc1ccc(-c2cnc3c(-c4cccc5ncccc45)cnn3c2)cc1 | 1.171 ± 0.0012

Row | SMILES | relative cell viability
55 | COC(=O)c1ccc2c(c1)nc(NC(=O)c1ccccc1)n2CCCc1ccccc1 | 0.777 ± 0.0059
56 | O=C(c1ccc(Nc2nccc(-c3cc4ccccc4s3)n2)cc1)N1CCC(N2CCCC2)CC1 [IKK-16 (IKK Inhibitor VII)] | 1.03 ± 0.02
57 | CN1CC[C@H](c2c(O)cc(O)c3c(=O)cc(-c4ccccc4Cl)oc23)[C@H](O)C1 [Flavopiridol HCl] | 0.293 ± 0.03
58 | CN1CC[C@@H](c2c(O)cc(O)c3c(=O)cc(-c4ccccc4Cl)oc23)[C@@H]1CO | 0.501 ± 0.008
59 | CN1CC[C@H](c2c(O)cc(O)c3c(=O)cc(-c4ccccc4Cl)oc23)[C@H](O)C1 [Flavopiridol (Alvocidib)] | 0.228 ± 0.055
60 | C[N+]1(C)CCC(=C(c2ccccc2)c2ccccc2)CC1 [Diphemanil Methylsulfate] | 0.918 ± 0.097
61 | OCCOCCN1CCN(C2=Nc3ccccc3Sc3ccccc32)CC1 [Quetiapine Fumarate] | 1.079 ± 0.0073
62 | Cc1cc(/C=C2/SC(=S)NC2=O)c(C)n1-c1cccnc1 [Optovin] | 1.06 ± 0.031
63 | C[C@@H](O)[C@H]1C(=O)N2C(C(=O)OCOC(=O)C(C)(C)C)=C(SC3CN(C4=NCCS4)C3)[C@H](C)[C@H]12 [Tebipenem Pivoxil] | 1.14 ± 0.037
64 | C[C@@]12C[C@@]3(O)O[C@@H](O1)[C@]1(COC(=O)c4ccccc4)[C@H]3C[C@@]12O[C@@H]1O[C@H](CO)[C@@H](O)[C@H](O)[C@H]1O [Paeoniflorin] | 1.04 ± 0.029
65 | CC(C=CC(=O)NO)=CC(C)C(=O)c1ccc(N(C)C)cc1 (centres undefined) [Trichostatin A (TSA)] | 0.0876 ± 0.0041
66 | CN(C)c1ccc(C(=O)NCCCCCCC(=O)NO)cc1 | 0.627 ± 0.043
67 | COC1C(O)CC(=O)OC(C)CC=CC=CC(OC2CCC(N(C)C)C(C)O2)C(C)CC(CC=O)C1OC1OC(C)C(OC2CC(C)(O)C(O)C(C)O2)C(N(C)C)C1O (centres undefined) [Spiramycin] | 1.11 ± 0.04
68 | C[C@H](CCC(=O)O)[C@H]1CC[C@H]2[C@@H]3[C@@H](O)C[C@@H]4C[C@H](O)CC[C@]4(C)[C@H]3CC[C@]12C [Ursodiol] | 0.96 ± 0.08
69 | COCCCOc1cc(C[C@@H](C[C@H](N)[C@@H](O)C[C@H](C(=O)NCC(C)(C)C(N)=O)C(C)C)C(C)C)ccc1OC [Aliskiren Hemifumarate] | 1.19 ± 0.037
70 | COc1ccc(-c2ccc3c(N4CCOC[C@@H]4C)nc(N4CCOC[C@@H]4C)nc3n2)cc1CO | 0.4942 ± 0.0022
71 | N#CC(=Cc1ccc(O)c(O)c1)C(=O)NCc1ccccc1 [AG-490 (Tyrphostin B42)] | 1.196 ± 0.001
72 | C[C@H](NC(=O)/C(C#N)=C/c1cccc(Br)n1)c1ccccc1 | 1.14 ± 0.032
73 | CCC[C@H](NC(=O)/C(C#N)=C/c1cccc(Br)n1)c1ccccc1 [Degrasyn (WP1130)] | 0.206 ± 0.019
74 | COc1c(C)c(C(=O)c2ccc(N)c(C(=O)O)c2)n2ccccc12 | 1.04 ± 0.041
75 | N#C[C@@H]1C[C@@H]2C[C@@H]2N1C(=O)[C@@H](N)C12CC3CC(CC(O)(C3)C1)C2 [Saxagliptin] | 1.02 ± 0.083
76 | O=C1c2ccccc2-c2n[nH]c3cccc1c23 | 1.27 ± 0.0019
77 | CCN=C1N[C@@H]2[C@@H](O)[C@H](O)[C@@H](CO)O[C@@H]2S1 [Thiamet G] | 1.04 ± 0.037
78 | OCc1ccc(-c2ccc(-c3ccc(CO)s3)o2)s1 | 0.0807 ± 0.0069
79 | Cc1c(Cc2ccc3ccccc3n2)c2cc(F)ccc2n1CC(=O)O | 1.08 ± 0.054

— the supplement of paper PMC10670038
